Assay results published in PubChem BioAssay (NCATS).
Several values for one entry are separate records, joined by “and”; a condition that tells them apart may be missing. Identical values can stand only once. Records with an inconclusive call do not appear. Activity calls are given as the source filed them. Unless noted, calls follow the shape of the dose curve; as a rule, active = well fitted curve in either direction with a large enough effect (not every such curve was filed as active); inconclusive = small, poorly fitted or top-dose-only effect, or another doubt; inactive = flat fitted curve, though single readings scatter.

Experiments:
[1] = target: Mitogen-activated protein kinase 10 (Mus musculus) (UniProt Q61831); assay: JNK3 AlphaScreen Assay (AID 530);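 also: kinase came from lysate of stimulated human HepG2 cells; signal reports phosphorylation of biotinylated GST-cJun 1-79 at Ser73 with 10 µM ATP; % is scaled to controls: 0 for no effect and ±100 for the full control effect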
Outline: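 qHTS titrations with 15 min compound pre-incubation before adding ATP (10 uM final). Read-out: AlphaScreen of Ser73-phosphorylated biotin-GST-cJun using HepG2 lysate JNK3 activated by IL-1β and TNFα.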

[2] = target: Cytochrome P450 3A4 (Homo sapiens) (UniProt P08684); assay: qHTS Assay for Inhibitors and Substrates of Cytochrome P450 3A4 (AID 884; active = well fitted curve in the direction sought with a large enough effect; an effect the other way counts as inactive or inconclusive; also: nearly all actives have a fitted effect of over 50% in size; also: potency is read from the fitted curve at half-maximal effect)
Outline: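 Luminescent readout of luciferin produced by CYP3A4 (20 nM) dealkylation of Luciferin-PPXE, 25 uM (its KM). NADPH-driven reaction ran 60 min at RT after 10 min compound preincubation; data scaled to 57 uM ketoconazole as 100% inhibition.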

[3] = Confirmation and Secondary Assay for Modulators of Hemoglobin Beta Chain Splicing at IVS2 654 locus (AID 910; active = well fitted curve in the direction sought with a large enough effect; an effect the other way counts as inactive or inconclusive;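 also: HeLa cells stably carrying EGFP split by mutant beta-globin IVS2-654 intron; per-well total GFP intensity by laser scanning cytometry after 2-day treatment; % of control where 0% means no effect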)
Outline: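 Readout: per-well total peak green fluorescence (488 nm ex, 500–520 nm em) from objects 5–250 µm, reflecting correct splicing of an EGFP-654 reporter. Compounds were applied for 2 days at 37 °C to overnight-plated HeLa EGFP-654 cells; controls were DMSO and 500 nM IVS2-654 PNA.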

[4] = Confirmation and Secondary Assay for Modulators of Hemoglobin Beta Chain Splicing at IVS2 705 locus (AID 930; active = well fitted curve in the direction sought with a large enough effect; an effect the other way counts as inactive or inconclusive;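 also: HeLa cells stably expressing the EGFP-705 splicing reporter; % of control where 0% means no effect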)
Outline: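 Restored EGFP fluorescence after 2-day compound exposure reports splicing correction in IVS2-705 EGFP reporter HeLa cells; positive control was 500 nM splice-blocking PNA oligo. Signal measured as well total peak GFP intensity (488 nm excitation).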

[5] = qHTS Assay for Lipid Storage Modulators (AID 1519; calls by dose curve); conditions: Drosophila S3 cells, BODIPY lipid droplet/cell ratio, laser cytometry, cells loaded with oleic acid
Outline: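 Cells seeded at 5,000 per well were treated with compounds over a concentration series and loaded with oleic acid (400 uM, as added). Lipid droplet fluorescence (488 nm excitation, 500-530 nm channel) was read by laser-scanning cytometry and normalized to 20 uM Triacsin C.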

[6] = AP1 Signaling Pathway (AID 357); conditions: ME-180 AP-1-bla reporter, EGF-induced, beta-lactamase ratio, 5 h; at 7.69 µM (top of the series) unless noted;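 also: ME-180 reporter cells stimulated with EGF at its EC50 level; % is scaled to controls: 0 for no effect and ±100 for the full control effect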
Outline: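 AP-1-bla ME-180 cells, Opti-MEM + 0.5% dialyzed FBS, plated overnight 37 °C. Cpd titration + EC50 EGF, 5 h 37 °C. CCF4 2.5 h RT; ex 405, em 460/530 ratio → %activity, AC50.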

[7] = NFAT Signaling Pathway (AID 444); conditions: Jurkat NFAT-bla M1, carbachol, beta-lactamase ratio, 5 h; at 7.69 µM (top of the series) unless noted;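 also: carbachol stimulus at about its EC50 of 1 µM final; % is scaled to controls: 0 for no effect and ±100 for the full control effect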
Outline: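 Read-out: CCF4 FRET ratio (460 nm/530 nm) after 1 h RT dye loading, used for %activity and AC50 from titration series. Cells: Jurkat NFAT-β-lactamase/M1 line, treated with compound plus 1 uM carbachol for 5 h, 37 °C.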

[8] = Stat Signaling Pathway (AID 446); conditions: ME-180 (cervical carcinoma) SIE beta-lactamase reporter, IL-6 stimulated, 5 h; at 7.69 µM (top of the series) unless noted;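 also: ME-180 cervical cancer cells given 40 pM IL-6 alongside compound; SIE-controlled beta-lactamase reporter measured as 460/530 nm FRET emission ratio; % is scaled to controls: 0 for no effect and ±100 for the full control effect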
Outline: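 FRET read-out (405 nm excitation, 460/530 nm emission) of a beta-lactamase reporter under a STAT-inducible element in ME-180 cervical carcinoma cells. Cells with compound receive 40 pM IL-6 for 5 h. Values are normalised to AC90 stimulation and AC90 JAK-inhibitor controls.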

[9] = target: Glucocorticoid receptor (Homo sapiens) (UniProt P04150); assay: GR-GFP Redistribution (AID 450;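 active = compounds whose dose series gives a full or clear partial fitted curve of increased nuclear translocation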; also: potency is read from the fitted curve at half-maximal effect); conditions: U2OS GR-GFP nuclear translocation, laser cytometry, 2 h
[10] = target: Glucocorticoid receptor (Homo sapiens) (UniProt P04150); assay: GR-EFC Redistribution (AID 451; calls by dose curve; also: potency is read from the fitted curve at half-maximal effect); conditions: CHO-K1 GR-EFC translocation, beta-gal luminescence, 2 h
Outline: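 Translocation of GR-ED fusion to nuclear EA restores b-gal, read by luminescence after 1 h room-temperature detection. Engineered CHO-K1 biosensor cells, 1,000/well, exposed 2 h at 37 C to titrations up to 46 uM final.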

[11] = target: Ubiquitin carboxyl-terminal hydrolase 1 (Homo sapiens) (UniProt O94782); assay: Inhibitors of USP1/UAF1: Pilot qHTS (AID 504865; active = well fitted curve in the direction sought with a large enough effect; an effect the other way counts as inactive or inconclusive;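 also: rhodamine fluorescence freed from ubiquitin-rhodamine substrate followed over time; top concentration of the series differs between compounds; % is scaled to controls: 0 for no effect and ±100 for the full control effect; nearly all actives have a fitted effect of over 35% in size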)
Outline: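 1nM USP1/UAF1 + cpd, 15 min RT; start w/ Ub-Rho 150nM final; kinetic FL 480/540 nm, 6 reads q60 s. Buffer 50mM HEPES pH 7.8, 0.5mM EDTA, 1mM TCEP, 0.01% Tween-20, 0.1 mg/ml BSA.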

[12] = target: Cytochrome P450 3A4 (Homo sapiens) (UniProt P08684); assay: qHTS Assay for Activators of Cytochrome P450 3A4 (AID 885; active = well fitted curve in the direction sought with a large enough effect; an effect the other way counts as inactive or inconclusive; also: nearly all actives have a fitted effect of over 65% in size)
Outline: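 Luminescent readout of luciferin formed from 25 uM Luciferin-PPXE (KM level) by 20 nM CYP3A4 in 200 mM KPO4, with 60 min NADPH-driven reaction at room temperature after 10 min compound exposure. Ketoconazole (57 uM) defined 100% inhibition.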

[13] = target: Lysosomal acid glucosylceramidase (Homo sapiens) (UniProt P04062); assay: Glucocerebrosidase-p2 (AID 348; in the data active = potency below about 10 µM; also: potency is read from the fitted curve at half-maximal effect); conditions: purified GBA, blue fluorogenic substrate, 40 min
Outline: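 Normal human glucocerebrosidase (0.2 nM) with blue fluorogenic substrate (80 uM final) in citrate/phosphate pH 5.9 with 10mM sodium taurocholate, 0.01% tween-20; 40 min RT, NaOH/glycine stop; fluorescence Ex 365/Em 440; AC50 from a titration from 0.6 nM upwards.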

[14] = target: Cytochrome P450 1A2 (Homo sapiens) (UniProt P05177); assay: p450-cyp1a2 (AID 410; calls by dose curve; also: potency is read from the fitted curve at half-maximal effect;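 as to activity change, negative = inhibition: -100% = full effect of reference inhibitor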)
Outline: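 Luminescent demethylation readout: Luciferin-ME (100uM, equal to Km) turned over by 20nM CYP1A2 for 60 min at room temperature after NADPH regeneration addition, following 10 min compound preincubation. Normalization used 57 uM furafylline as full inhibition.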

[15] = target: Dual specificity protein kinase CLK4 (Homo sapiens) (UniProt Q9HAZ1); assay: qHTS Assay for Inhibitors of CDC-like Kinase 4 (ADP-Glo Assay) (AID 1771; active = well fitted curve in the direction sought with a large enough effect; an effect the other way counts as inactive or inconclusive; also: potency is read from the fitted curve at half-maximal effect; nearly all actives have a fitted effect of over 70% in size)
Outline: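 ADP production was read by ADP-Glo luminescence after residual ATP depletion, following 1 h room-temperature reaction of 25 nM Clk4, 1 uM ATP and 100 uM RS peptide with MgCl2, EGTA, DTT and Triton X-100.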

[16] = target: 3',5'-cyclic-AMP phosphodiesterase 4B (Homo sapiens) (UniProt Q07343); assay: qHTS Assay for Inhibitors of PDE-IV (AID 607; active = well fitted activation curve with a large enough effect in the main read-out, with a control signal flat, not every such curve was filed as active; also: % of control where 0% means no effect)
Outline: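 Cell-based read-out of cAMP via a modified cyclic nucleotide-gated channel and membrane potential dye (535/590 nm) in HEK293 cells expressing PDE4 endogenously. Compounds tested up to 22.9 uM final; 100 uM RO 20-1724 reference.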

[17] = qHTS profiling for inhibitors of Plasmodium falciparum proliferation (AID 504749; active = well fitted curve in the direction sought with a large enough effect; an effect the other way counts as inactive or inconclusive;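 also: 0% = DMSO vehicle and full inhibition = artemisinin control; nearly all actives have a fitted effect of over 60% in size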); conditions: P. falciparum in erythrocytes, SYBR Green DNA, 72 h, at 12.8 µM (top of the series)
Outline: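 SYBR Green fluorescence of parasite DNA, read after lysis and overnight dark incubation, measured growth over 72 h in erythrocyte culture at 0.3% parasitemia and 2.5% hematocrit. Data normalised to DMSO and 0.29 uM artemisinin, with plate-drift correction.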

[18] = target: Dual specificity protein kinase CLK4 (Homo sapiens) (UniProt Q9HAZ1); assay: qHTS Assay for Inhibitors of CDC-like Kinase 4 (ADP-FP Assay) (AID 1795; active = well fitted curve in the direction sought with a large enough effect; an effect the other way counts as inactive or inconclusive;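 also: recombinant human CLK4 phosphorylating RS repeat peptide at 1 µM ATP; % is scaled to controls: 0 for no effect and ±100 for the full control effect; nearly all actives have a fitted effect of over 60% in size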)
Outline: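 FP readout: Orange Transcreener ADP2 tracer (4 nM) plus ADP antibody, read after 30 min at room temperature. Kinase step: 6.25 nM Clk4, 100 uM RS peptide, 1 uM ATP, pH 7.5, 1 h.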

[19] = target: Cytochrome P450 2C19 (Homo sapiens) (UniProt P33261); assay: qHTS Assay for Inhibitors and Substrates of Cytochrome P450 2C19 (AID 899; active = well fitted curve in the direction sought with a large enough effect; an effect the other way counts as inactive or inconclusive; also: potency is read from the fitted curve at half-maximal effect; nearly all actives have a fitted effect of over 60% in size)
Outline: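 5nM enzyme + 10uM Luciferin-H EGE (=KM), 50mM KPO4; cpd pin-transferred, 10 min 37C; NADPH regen, 60 min 37C; stopped w/ luciferin detection reagent, 20 min; luminescence. Normalized to 57uM ketoconazole (AC100).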

[20] = measured here: cell count channel max response
[21] = measured here: lipid channel max response

Chain of Ubiquitin carboxyl-terminal hydrolase 1 (Homo sapiens) (O94782 whole entry, looked up): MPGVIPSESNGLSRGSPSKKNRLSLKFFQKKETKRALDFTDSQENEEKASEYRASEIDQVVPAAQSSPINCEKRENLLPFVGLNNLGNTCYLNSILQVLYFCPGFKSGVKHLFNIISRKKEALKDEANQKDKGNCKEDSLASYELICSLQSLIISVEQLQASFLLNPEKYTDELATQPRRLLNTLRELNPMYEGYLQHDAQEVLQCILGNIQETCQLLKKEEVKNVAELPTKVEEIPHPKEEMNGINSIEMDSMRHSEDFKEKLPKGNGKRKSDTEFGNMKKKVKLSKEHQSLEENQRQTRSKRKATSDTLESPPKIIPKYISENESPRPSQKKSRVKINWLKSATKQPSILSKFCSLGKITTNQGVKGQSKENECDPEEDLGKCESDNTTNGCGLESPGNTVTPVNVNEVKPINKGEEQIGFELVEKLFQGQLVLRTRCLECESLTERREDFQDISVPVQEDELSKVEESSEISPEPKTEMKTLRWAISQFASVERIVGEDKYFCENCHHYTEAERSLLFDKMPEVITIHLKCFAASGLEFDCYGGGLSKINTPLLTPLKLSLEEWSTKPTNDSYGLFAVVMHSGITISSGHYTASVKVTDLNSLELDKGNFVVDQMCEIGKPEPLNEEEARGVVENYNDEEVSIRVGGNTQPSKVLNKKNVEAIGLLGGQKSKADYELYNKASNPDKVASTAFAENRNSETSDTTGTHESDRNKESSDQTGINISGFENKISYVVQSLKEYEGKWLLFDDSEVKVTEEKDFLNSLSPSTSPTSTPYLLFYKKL
Chain of 3',5'-cyclic-AMP phosphodiesterase 4B (Homo sapiens) (Q07343 whole entry, looked up): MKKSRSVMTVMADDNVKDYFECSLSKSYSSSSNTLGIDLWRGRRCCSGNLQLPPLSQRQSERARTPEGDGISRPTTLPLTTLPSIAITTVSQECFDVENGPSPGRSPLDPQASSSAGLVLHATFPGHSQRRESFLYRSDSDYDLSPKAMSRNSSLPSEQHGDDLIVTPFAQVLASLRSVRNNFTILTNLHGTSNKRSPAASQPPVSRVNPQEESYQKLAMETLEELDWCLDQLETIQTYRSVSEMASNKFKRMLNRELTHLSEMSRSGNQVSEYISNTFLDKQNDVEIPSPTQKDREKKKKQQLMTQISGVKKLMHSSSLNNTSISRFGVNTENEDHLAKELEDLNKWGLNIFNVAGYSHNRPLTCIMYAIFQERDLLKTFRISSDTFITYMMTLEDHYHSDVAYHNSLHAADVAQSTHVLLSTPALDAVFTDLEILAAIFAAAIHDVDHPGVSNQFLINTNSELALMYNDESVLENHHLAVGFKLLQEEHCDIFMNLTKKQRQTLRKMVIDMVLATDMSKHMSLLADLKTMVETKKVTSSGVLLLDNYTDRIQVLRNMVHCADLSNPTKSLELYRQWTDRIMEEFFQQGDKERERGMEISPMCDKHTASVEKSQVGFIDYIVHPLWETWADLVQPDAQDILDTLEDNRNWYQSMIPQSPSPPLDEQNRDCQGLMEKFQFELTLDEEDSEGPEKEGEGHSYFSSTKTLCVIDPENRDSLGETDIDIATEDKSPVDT
Chain of Cytochrome P450 3A4 (Homo sapiens) (P08684 whole entry, looked up): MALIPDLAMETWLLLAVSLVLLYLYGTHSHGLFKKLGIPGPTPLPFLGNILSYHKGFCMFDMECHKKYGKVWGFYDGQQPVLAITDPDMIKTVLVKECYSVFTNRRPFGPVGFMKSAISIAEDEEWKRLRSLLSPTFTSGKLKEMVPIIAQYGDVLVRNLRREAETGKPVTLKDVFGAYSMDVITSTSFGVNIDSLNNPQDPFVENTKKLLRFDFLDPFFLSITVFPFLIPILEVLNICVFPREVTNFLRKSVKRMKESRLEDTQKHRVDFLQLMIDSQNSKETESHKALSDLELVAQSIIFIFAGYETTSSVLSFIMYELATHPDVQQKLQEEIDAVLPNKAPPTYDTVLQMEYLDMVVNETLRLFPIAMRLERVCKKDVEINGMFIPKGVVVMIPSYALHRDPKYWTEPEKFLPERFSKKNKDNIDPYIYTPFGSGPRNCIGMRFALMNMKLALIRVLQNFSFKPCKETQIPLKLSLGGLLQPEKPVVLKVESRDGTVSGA
Chain of Dual specificity protein kinase CLK4 (Homo sapiens) (Q9HAZ1 whole entry, looked up): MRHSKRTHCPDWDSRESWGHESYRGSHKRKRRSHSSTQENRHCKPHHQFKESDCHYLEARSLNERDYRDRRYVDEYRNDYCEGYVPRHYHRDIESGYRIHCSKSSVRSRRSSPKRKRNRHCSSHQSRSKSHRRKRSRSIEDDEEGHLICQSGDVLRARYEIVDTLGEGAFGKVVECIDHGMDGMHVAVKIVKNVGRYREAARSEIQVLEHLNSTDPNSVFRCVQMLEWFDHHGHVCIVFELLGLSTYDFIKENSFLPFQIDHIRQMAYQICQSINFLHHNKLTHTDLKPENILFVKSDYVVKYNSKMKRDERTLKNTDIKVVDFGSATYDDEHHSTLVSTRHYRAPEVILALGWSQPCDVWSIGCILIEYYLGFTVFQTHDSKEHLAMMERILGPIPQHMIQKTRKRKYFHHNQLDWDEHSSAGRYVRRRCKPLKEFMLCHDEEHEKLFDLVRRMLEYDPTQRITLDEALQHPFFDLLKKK
Chain of Cytochrome P450 1A2 (Homo sapiens) (P05177 whole entry, looked up): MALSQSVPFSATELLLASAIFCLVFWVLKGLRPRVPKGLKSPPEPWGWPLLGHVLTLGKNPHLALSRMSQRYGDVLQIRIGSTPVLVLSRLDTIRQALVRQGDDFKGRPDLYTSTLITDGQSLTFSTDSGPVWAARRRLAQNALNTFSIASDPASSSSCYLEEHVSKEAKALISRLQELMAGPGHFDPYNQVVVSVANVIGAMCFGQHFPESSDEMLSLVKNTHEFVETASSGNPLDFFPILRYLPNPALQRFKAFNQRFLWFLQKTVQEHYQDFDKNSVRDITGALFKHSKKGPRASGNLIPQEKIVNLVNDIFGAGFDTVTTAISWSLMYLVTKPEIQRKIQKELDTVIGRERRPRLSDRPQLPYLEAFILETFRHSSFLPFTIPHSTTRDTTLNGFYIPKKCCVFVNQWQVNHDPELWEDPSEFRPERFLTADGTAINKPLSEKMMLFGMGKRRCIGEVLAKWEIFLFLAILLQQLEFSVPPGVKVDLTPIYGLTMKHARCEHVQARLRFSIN
Chain of Lysosomal acid glucosylceramidase (Homo sapiens) (P04062 whole entry, looked up): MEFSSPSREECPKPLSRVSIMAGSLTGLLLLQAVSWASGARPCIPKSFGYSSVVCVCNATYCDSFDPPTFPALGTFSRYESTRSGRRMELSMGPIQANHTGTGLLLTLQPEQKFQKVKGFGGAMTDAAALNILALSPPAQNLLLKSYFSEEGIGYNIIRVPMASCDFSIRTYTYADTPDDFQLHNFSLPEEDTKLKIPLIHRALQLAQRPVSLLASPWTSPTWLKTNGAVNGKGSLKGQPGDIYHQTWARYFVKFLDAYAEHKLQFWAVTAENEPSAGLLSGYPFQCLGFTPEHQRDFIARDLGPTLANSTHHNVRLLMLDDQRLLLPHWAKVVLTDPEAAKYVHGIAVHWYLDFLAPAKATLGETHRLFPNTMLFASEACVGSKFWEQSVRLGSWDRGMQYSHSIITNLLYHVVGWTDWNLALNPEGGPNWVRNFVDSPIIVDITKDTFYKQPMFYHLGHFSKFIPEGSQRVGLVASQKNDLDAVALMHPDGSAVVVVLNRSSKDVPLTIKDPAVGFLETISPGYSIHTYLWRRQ
Chain of Glucocorticoid receptor (Homo sapiens) (P04150 whole entry, looked up, the tested form may be a part): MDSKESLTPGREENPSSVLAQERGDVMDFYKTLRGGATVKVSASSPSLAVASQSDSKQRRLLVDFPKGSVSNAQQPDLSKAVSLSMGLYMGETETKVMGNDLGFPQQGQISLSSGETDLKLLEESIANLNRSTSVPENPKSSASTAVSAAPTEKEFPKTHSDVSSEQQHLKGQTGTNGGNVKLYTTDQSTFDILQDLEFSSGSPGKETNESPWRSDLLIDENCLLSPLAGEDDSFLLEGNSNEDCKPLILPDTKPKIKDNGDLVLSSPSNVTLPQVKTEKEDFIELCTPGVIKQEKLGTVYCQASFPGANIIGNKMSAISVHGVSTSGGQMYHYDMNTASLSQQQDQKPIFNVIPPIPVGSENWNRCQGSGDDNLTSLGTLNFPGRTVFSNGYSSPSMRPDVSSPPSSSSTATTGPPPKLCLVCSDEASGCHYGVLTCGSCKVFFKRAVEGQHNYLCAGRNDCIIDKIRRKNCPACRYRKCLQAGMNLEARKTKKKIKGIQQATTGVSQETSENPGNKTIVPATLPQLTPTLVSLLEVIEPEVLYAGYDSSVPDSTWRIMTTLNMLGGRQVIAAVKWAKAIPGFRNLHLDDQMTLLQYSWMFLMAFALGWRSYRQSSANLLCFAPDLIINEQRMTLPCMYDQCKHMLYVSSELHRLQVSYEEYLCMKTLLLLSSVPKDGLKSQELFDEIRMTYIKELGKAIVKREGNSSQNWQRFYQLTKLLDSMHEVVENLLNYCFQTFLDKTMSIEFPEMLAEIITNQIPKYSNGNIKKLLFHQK
Chain of Cytochrome P450 2C19 (Homo sapiens) (P33261 whole entry, looked up): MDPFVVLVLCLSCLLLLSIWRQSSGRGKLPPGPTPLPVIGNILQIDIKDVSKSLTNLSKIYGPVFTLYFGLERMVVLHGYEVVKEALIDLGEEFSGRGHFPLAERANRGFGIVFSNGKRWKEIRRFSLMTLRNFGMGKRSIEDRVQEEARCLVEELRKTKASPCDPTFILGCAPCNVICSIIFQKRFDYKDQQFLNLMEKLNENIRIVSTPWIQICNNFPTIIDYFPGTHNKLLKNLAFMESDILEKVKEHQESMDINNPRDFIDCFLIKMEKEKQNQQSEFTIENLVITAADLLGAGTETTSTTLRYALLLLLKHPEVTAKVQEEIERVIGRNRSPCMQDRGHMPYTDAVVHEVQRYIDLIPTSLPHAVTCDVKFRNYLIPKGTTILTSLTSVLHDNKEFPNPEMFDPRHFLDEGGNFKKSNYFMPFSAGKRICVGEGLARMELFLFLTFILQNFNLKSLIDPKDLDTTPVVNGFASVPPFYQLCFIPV

CC1=CC(=O)CC(C)(C)C1(O)/C=C/C(C)=C\C(=O)O (stereo not given)
25.4% and 14.8%: max response [5, 21]
12.7% and 14.4%: max response [5, 20]
inactive: Potency [1] | Potency [2] | Potency [3] | outcome [4] | activity change, negative = inhibition ([5]; at 57.5 µM (top of the series)) 8.24% and 1.12%

COC(=O)C1=CO[C@@H](C)[C@H]2CN3CCc4c([nH]c5ccccc45)[C@@H]3C[C@H]12
3.91% and -17.6%: max response [5, 20]
2.39% and -19.1%: max response [5, 21]
inactive: activity change, negative = inhibition [6] -20.4% [at 17.2 µM] and -6.91% [at 17.2 µM] | activity change, negative = inhibition [7] -3.19% [at 17.2 µM] and -17.9% [at 17.2 µM] | activity, negative = inhibition [8] 8.22% [at 17.2 µM] and -4.95% [at 17.2 µM] | Potency [9] > 20.6 µM | Potency [10] > 20.6 µM | Potency [1] | activity change, negative = inhibition ([5]; at 25.7 µM (top of the series)) -0.703% and -0.794% | Potency [11]

NC(Cc1c[nH]c2ccccc12)C(=O)O (stereo not given)
25.9%: max response [5, 20]
44.9%: max response [5, 21]
inactive: Potency [12] | Potency [3] | activity change, negative = inhibition ([5]; at 57.5 µM (top of the series)) 9.94%

N#Cc1cccc(-c2ccc3ncnc(NCc4ccccc4)c3c2)c1
4.36%: max response [5, 20]
2.9%: max response [5, 21]
active: Potency [14] 0.1 µM | Potency [15] 8.91 µM
inactive: Potency [13] > 11.4 µM | activity, negative = inhibition [8] -18.2% | Potency [9] > 46 µM | Potency [10] > 46 µM | Potency [1] | Potency [12] | activity change, negative = inhibition ([5]; at 57.5 µM (top of the series)) -0.0166%

CC(C)N1CCN(c2ccc(OC[C@@H]3CO[C@@](Cn4cncn4)(c4ccc(Cl)cc4Cl)O3)cc2)CC1
-0.321%: max response [5, 20]
inactive: activity change, negative = inhibition [6] 0.955% [at 17.2 µM] | Potency [14] | activity, negative = inhibition [8] 1.27% [at 17.2 µM] | Potency [1] | Potency [16] | Potency [12] | activity change, negative = inhibition ([5]; at 25.7 µM (top of the series)) -0.441% | Potency [11] | activity, negative = inhibition ([17]; parasite line A) 5.81%
active: Potency [2] 1.58 µM
-3.7%: max response [5, 21]

COc1ccccc1CNc1cc(-c2cccc(C#N)c2)ncn1
4.55%: max response [5, 21]
inactive: Potency [13] > 11.4 µM | activity change, negative = inhibition [6] -5.31% | activity change, negative = inhibition [7] 17.8% | activity, negative = inhibition [8] -0.867% | Potency [9] > 46 µM | Potency [10] > 46 µM | Potency [1] | Potency [16] | Potency [12] | activity change, negative = inhibition ([5]; at 57.5 µM (top of the series)) 3.16% | Potency [18] | Potency [11]
4.01%: max response [5, 20]
active: Potency [14] 3.98 µM

Clc1ccccc1-c1ccc2ncnc(NC3CCNCC3)c2c1
active: Potency [14] 15.8 µM | Potency [19] 3.98 µM | Potency [15] 22.4 µM
inactive: Potency [13] > 11.4 µM | activity change, negative = inhibition [7] -8.44% | activity, negative = inhibition [8] -0.786% | Potency [10] > 46 µM | Potency [1] | Potency [16] | activity change, negative = inhibition ([5]; at 57.5 µM (top of the series)) 1.65%
0.483%: max response [5, 20]
1.92%: max response [5, 21]

C[C@@H]1CCC[C@H](C)N1NC(=O)c1ccc(Cl)c(S(N)(=O)=O)c1
inactive: activity change, negative = inhibition [6] 2.6% [at 17.2 µM] and 10.6% [at 17.2 µM] | activity change, negative = inhibition [7] 2.78% [at 17.2 µM] and -21.9% [at 17.2 µM] | activity, negative = inhibition [8] 9.09% [at 17.2 µM] and 21.6% [at 17.2 µM] | Potency [9] > 20.6 µM | Potency [10] > 20.6 µM | Potency [1] | Potency [16] | activity change, negative = inhibition ([5]; at 25.7 µM (top of the series)) 1.49% | Potency [11] | activity, negative = inhibition ([17]; parasite line A) 12.8% | activity, negative = inhibition ([17]; parasite line B) 12%
17.3%: max response [5, 20]
17%: max response [5, 21]
